# Laboratory results as given in PubChem BioAssay AID743156 (Broad Institute, 2013).
# The list shows a part of the results. Unmarked numbers belong to inactive results. Active and inactive are the calls of the source.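 Rule for the calls: active = mean inhibition across replicates of at least 20% with every single replicate also at 20% or more; inconclusive = mean inhibition at least 20% but some replicate falls below 20%; inactive = mean inhibition under 20% and not all replicates reach it.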
# System: PglD UDP-4-amino-sugar N-acetyltransferase (Campylobacter jejuni)
# Assay: PglD acetyltransferase inhibitors, confirmation, biochemical, DTNB absorbance, single point, cherry-picked samples (AID 743156);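 note: initial rate of CoA release by acetyl transfer from AcCoA to the UDP-4-amino sugar; 0% = median of neutral control wells and 100% = median of positive control wells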
# Conditions: Purified C. jejuni PglD, DTNB absorbance 412 nm; at 20 µM; stronger effect = higher value
row,SMILES,inhibition
1,Cc1ccc(NC(=O)CNCc2ccccn2)cc1S(=O)(=O)N(C)C,-5.07%
2,Cc1ccc(C2=C/C(=C\c3cccnc3)C(=O)O2)cc1,7.97%
3,C=CCOC(=O)C1=C(C)NC(SCC(=O)OCC)=C(C#N)C1c1ccc(C)cc1 (configuration not stated),0.793%
4,O=S1(=O)CC(NCc2ccccc2)C(Nc2ccc(Cl)cc2)C1 (configuration not stated),-7.57%
5,CCOc1ccc(OCc2ccc(C(=O)N(C)c3ccccc3)o2)cc1,1.37%
6,CC(C)CCNC(=O)c1ccc2c(Cl)c3c(nc2c1)CCC3,2.89%
7,CCCOc1ccc(F)cc1-c1cc(C(=O)Nc2ccc(F)cc2)[nH]n1,3.61%
8,CC(C)(C)c1ccc(CN2C(=O)c3ccccc3S2(=O)=O)cc1,2.98%
9,CCCCC(=O)Nc1ccc(C(=O)NCCCn2ccnc2)cc1,-0.586%
10,CC(NC(=O)c1ccc(Cl)cc1)C(=O)N1CCCCC1 (configuration not stated),0.85%
11,CC(=O)Nc1ccc(OC(=O)COc2ccc(Br)cc2)cc1,1.84%
12,Cc1ccc(S(=O)(=O)N2CCC(C(=O)NCC3CCCO3)CC2)cc1 (configuration not stated),-10.7%
13,CSc1ccc(S(=O)(=O)NCc2ccc(Cl)cc2)cc1,3.66%
14,C=CC1=C(C(=O)O)N2C(=O)[C@@H](NC(=O)/C(=N/OCC(=O)O)c3csc(N)n3)[C@H]2SC1,37.4% (active)
15,COc1ccc(NC(=O)C2=NNC(=O)CC2)cc1S(=O)(=O)N1CCCCC1,-3.63%
16,O=C(NCc1ccncc1)C1CCN(C(=O)c2cccc(Cl)c2)CC1,2.21%
17,O=C(Nc1ccc(Sc2ccc(Br)cc2)cc1)c1ccco1,11.2%
